Source: PubChem BioAssay (EPA / NIEHS)
Calls of active or inactive are those of the source. The calls were made as follows: active = hit-call score of the fitted dose curve at least 0.9, where 1 is the maximum; inactive = score below 0.9.

Each compound was assayed on ABC Transporter (ABCC2), ABCC2 (gene 1244) (assay: LTEA_HepaRG_ABCC2: Life Technologies and Expression Analysis (LTEA) Assay for ABC Transporter (ABCC2) using HepaRG (AID 2283464)). Conditions: mRNA level, 48 h; actives raise or lower the signal.
Method: LTEA_HepaRG is a cell based, multiplexed-readout assay that uses HepaRG, a human liver cell line, with measurements taken at 48 hours after chemical dosing on a 96-well plate.LTEA_HepaRG_ABCC2 is one of 102 assay component(s) measured in the LTEA HepaRG cell culture assay. It is a marker of Steatosis/NR mediated transport.Data from the assay component LTEA_HepaRG_ABCC2 was analyzed into 1 endpoint. This assay endpoint, LTEA_HepaRG_ABCC2, was analyzed with bidirectional fitting relative to DMSO as the negative control and baseline of activity. Using a type of inducible reporter, measures of mRNA induction for gain or loss-of-signal activity can be used to understand regulation of transcription factor activity. To generalize the intended target to other relatable targets, this assay endpoint is annotated to the transporter intended target family, where the subfamily is ABC transporter.
A total of 1060 chemcials from the ToxCast library were tested in eight-point concentration-response experiments. Cell culture and cytotoxicity assays were conducted at Thermo Fisher Scientific's Custom Services facility (Madison, WI). A single lot of human HepaRG cells (Thermo Fisher Scientific, Frederick, MD) was used for the cell culture experiments. 96-well format collagen type I coated plates of human HepaRG cells were prepared using established methods. Briefly, cryopreserved HepaRG cells were thawed, plated at a density of approximately 100,000 cells/well in HepaRG Thaw, Plate, and General Purpose media (HPRG770, Thermo Fisher Scientific), and incubated for 48 hours. 0.5% DMSO was selected as vehicle control to balance the requisite need of DMSO in HepaRG cultures to maintain differentiation (for example, baseline metabolism, proportions of hepatocytes vs. cholangiocytes), while enabling further hepatic receptor pathway activation (for example, PXR and CAR) in response to chemical exposure. 48 hours after plating, the culture medium was replaced with HepaRG Serum-Free Incudtion Media. Cells were exposed to each test chemical in duplicate and maintained in CO2 incubators for another 48 hours. Chemical plates were thawed to room temperature and 200x concentrations of treatment groups were prepared. 8-point conentration-reponse curves were made with the highest exposure at 100 uM, followed by half-log dilutions, all in 0.5% DMSO. Each test plate contained variouse controls, induction positive controls (1mM phenobarbital), cytotoxicity positive controls ([…] aflatoxin B1), vehicle controls (0.5% DMSO), and total lysis controls (0.5% DMSO). Cell morphology images were taken using an Essen IncuCyte FLR automated microscope, with six 96-well plates imaged in about 24 minutes. Images were captured and exported and JPEG files. Spent culture media was transfered to black-well plates for the LDH assay, and remaining media was sorted at -80 C for later use. Cells were treated with RLT buffer and frozen until shipped for gene expression analysis. Total RNA was isolated from the cell suspension in 75 uL of Buffer RLT (Qiagen, Germantown, MD 20874) by Quintiles/Expression Analysis (Durham, NC) using a custom isolation procedure. Total RNA from each plate well was transferred to a preamplification plate. Fluidigm's 96.96 Dynamic ArrayTM (Fluidigm, Amsterdam, the Netherlands) technology was used for gene expression analyses by quantitative reverse transcription polymerase chain reaction (qRT-PCR, performed by Quintiles/Expression Analysis, Durham, NC)89. Standard TaqManTM Assays (Applied Biosystems/ThermoFisher Scientific, Foster City, CA) were used to assess the expression of 93 genes selected based on their selectivity and sensitivity to important hepatic receptors known to be modulated by environmental chemicals; importance in human hepatocyte functionality; and hepatotoxicity. […]
`CCNc1nc(Cl)nc(NC(C)(C)C)n1` was tested, and the AC50 was 4.01 µM (active). In the case of `OCC1CO1` (stereo not given), the outcome is reported as “inactive”. For `Nc1ccc(Cl)cc1`, the outcome was “inactive”. With `CC(Cl)(Cl)C(=O)O` the outcome was “inactive”. With `CCCCN(CCCC)SN(C)C(=O)Oc1cccc2c1OC(C)(C)C2` the outcome was “inactive”. In the case of `CCC(C)(C)c1ccc(O)cc1`, the outcome is reported as “inactive”. In the case of `CN(C)C(=O)Cl`, the outcome is reported as “inactive”. For `CCOP(=S)(OCC)SCSCC`, the outcome was “inactive”. With `ClC1=C(Cl)C2(Cl)C3C(Cl)C(Cl)CC3C1(Cl)C2(Cl)Cl` (stereo not given) the AC50 was 8.61 µM (active). For `CCOC(=O)c1ccccc1C(=O)OCC`, the outcome was “inactive”. In the case of `c1ccc(OP(Oc2ccccc2)Oc2ccccc2)cc1`, the outcome is reported as “inactive”. `ClC(Cl)c1ccccc1` was tested, and the outcome was “inactive”. For `Cc1cccc(N)c1`, the outcome was “inactive”. With `Nc1ccc2ccccc2c1` the outcome was “inactive”. For `CCOc1ccc(C(C)(C)COCc2cccc(Oc3ccccc3)c2)cc1`, the AC50 was 24.6 µM (active). In the case of `O=C(O)C1C(C(=O)O)C2(Cl)C(Cl)=C(Cl)C1(Cl)C2(Cl)Cl` (stereo not given), the outcome is reported as “inactive”. `CCN(CC)c1ccccc1` was tested, and the outcome was “inactive”. With `O=P(Oc1ccccc1)(Oc1ccccc1)Oc1ccccc1` the AC50 was 8.94 µM (active). In the case of `CCOP(=S)(Oc1ccc([N+](=O)[O-])cc1)c1ccccc1` (stereo not given), the AC50 is reported as 24 µM (active). For `c1cc2c3c(cccc3c1)CC2`, the outcome was “inactive”. In the case of `c1nc[nH]n1`, the outcome is reported as “inactive”. With `CSC(C)(C)C=NO` the outcome was “inactive”. `CC(C)(C)c1ccc(O)cc1` was tested, and the outcome was “inactive”. For `CCCCc1ccccc1`, the outcome was “inactive”. For `COCCOCCO`, the outcome was “inactive”. In the case of `c1ccc2c(c1)Nc1ccccc1S2`, the outcome is reported as “inactive”. In the case of `CCCCCCCc1ccc(O)cc1`, the outcome is reported as “inactive”. For `Cc1ccc([N+](=O)[O-])cc1C`, the outcome was “inactive”. For `CCCCN(CCCC)N=O`, the outcome was “inactive”. With `[N-]=[N+]=[N-]` the outcome was “inactive”. With `Nc1cc2c3c(c1)C(c1ccccc1)=N[C@@H](NC(=O)c1cccnc1)C(=O)N3CC2` the outcome was “inactive”. With `O=[N+]([O-])c1ccc(Cl)c(Cl)c1` the outcome was “inactive”. For `CC(C)(C)OOC(C)(C)C`, the outcome was “inactive”. In the case of `CC(Cc1ccc(OCC(=O)O)cc1)NCC(O)c1csc(C(F)(F)F)n1` (stereo not given), the outcome is reported as “inactive”. In the case of `Cc1ccc(N)cc1N`, the outcome is reported as “inactive”. In the case of `O=P1(N(CCCl)CCCl)NCCCO1` (stereo not given), the outcome is reported as “inactive”. With `CCOS(=O)(=O)OCC` the outcome was “inactive”. `O=C(O)C(Cl)Cl` was tested, and the outcome was “inactive”. `Cc1ccc(O)cc1C` was tested, and the outcome was “inactive”. `CCCN(CCC)c1c([N+](=O)[O-])cc(C(C)C)cc1[N+](=O)[O-]` was tested, and the AC50 was 18.3 µM (active).
